The results in this text go back to PubChem BioAssay (NCATS).

A short description of experiment [1]: AP1 Signaling Pathway (AID 357). Further: on the % scale 0 is the no-effect control and ±100 the full control effect. The note with it: ME-180 AP-1-bla reporter, EGF-induced, beta-lactamase ratio, 5 h; at 17.2 µM (top of the series) unless noted. The essentials: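 In this screen, ME-180 cells in Opti-MEM with 0.5% dialyzed FBS received EC50 EGF and compound titrations for 5 h. AP-1 reporter beta-lactamase was detected via CCF4 ratio, giving AC50 for positive and negative modulators.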

The nature of experiment [2]: Stat Signaling Pathway (AID 446).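 Further: ME-180 cervical cancer cells given 40 pM IL-6 alongside compound; SIE-controlled beta-lactamase reporter measured as 460/530 nm FRET emission ratio; on the % scale 0 is the no-effect control and ±100 the full control effect.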 The following applies: ME-180 (cervical carcinoma) SIE beta-lactamase reporter, IL-6 stimulated, 5 h; at 17.2 µM (top of the series) unless noted. The essentials:
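FRET read-out (405 nm excitation, 460/530 nm emission) of a beta-lactamase reporter under a STAT-inducible element in ME-180 cervical carcinoma cells. Cells with compound receive 40 pM IL-6 for 5 h. Values are normalised to AC90 stimulation and AC90 JAK-inhibitor controls.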

The target of experiment [3] is Glucocorticoid receptor (Homo sapiens) (UniProt P04150). Briefly: GR-GFP Redistribution (AID 450;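 active means compounds whose dose series gives a full or clear partial fitted curve of increased nuclear translocation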; further: potency means the concentration at half of the fitted maximal effect).
Glucocorticoid receptor (Homo sapiens), sequence (P04150 whole entry, looked up): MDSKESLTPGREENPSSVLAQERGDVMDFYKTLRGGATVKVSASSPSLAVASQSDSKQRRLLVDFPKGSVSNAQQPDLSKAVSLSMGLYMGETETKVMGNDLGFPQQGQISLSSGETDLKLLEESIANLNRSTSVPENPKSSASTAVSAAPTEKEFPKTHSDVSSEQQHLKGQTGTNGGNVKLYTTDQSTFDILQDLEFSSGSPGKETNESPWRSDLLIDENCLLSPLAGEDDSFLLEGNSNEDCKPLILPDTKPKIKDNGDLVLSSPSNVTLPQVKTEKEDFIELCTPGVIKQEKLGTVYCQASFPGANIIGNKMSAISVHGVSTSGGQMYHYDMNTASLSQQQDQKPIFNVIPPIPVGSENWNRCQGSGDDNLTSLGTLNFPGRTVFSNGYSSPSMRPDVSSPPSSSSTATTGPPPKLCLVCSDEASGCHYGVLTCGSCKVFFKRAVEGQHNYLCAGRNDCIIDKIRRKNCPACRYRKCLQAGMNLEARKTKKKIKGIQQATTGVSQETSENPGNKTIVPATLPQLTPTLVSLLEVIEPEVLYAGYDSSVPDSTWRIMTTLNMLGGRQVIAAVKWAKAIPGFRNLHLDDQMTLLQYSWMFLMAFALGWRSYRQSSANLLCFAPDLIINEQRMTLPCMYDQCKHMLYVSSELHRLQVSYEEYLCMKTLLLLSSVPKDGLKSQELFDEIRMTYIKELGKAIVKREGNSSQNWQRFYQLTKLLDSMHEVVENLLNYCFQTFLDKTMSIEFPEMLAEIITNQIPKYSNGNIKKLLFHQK

SMILES strings stand for the structures. Values without a mark were called inactive. Inconclusive results are not listed. Active and inactive are the calls of the source. Unless noted, the call rests on the fitted dose curve; in most records, active means well fitted curve in either direction with a large enough effect (not every such curve was filed as active); inconclusive means small, poorly fitted or top-dose-only effect, or another doubt; inactive means flat fitted curve, though single readings scatter. Some results are limits rather than exact numbers.

For the molecule `Cc1ccc(Cn2ncc3c(N4CCN(Cc5ccc(Cl)cc5)CC4)ncnc32)cc1`, the activity change, negative = inhibition in experiment [1] is -8.19%. For the same molecule, the activity, negative = inhibition in experiment [2] was -14.5%. The Potency in experiment [3] is above 20.6 µM.

With `Cc1nnc(C)n1/N=C/c1cc(Br)cc(Br)c1O`, in experiment [1], the activity change, negative = inhibition is -5.92%. In addition, the activity, negative = inhibition in experiment [2] is -19.2%. Also, the Potency in experiment [3] is above 20.6 µM.

Take `Cn1c(Cl)cnc1C1CC(=O)c2cc(Cl)ccc2O1` (stereo not given): the activity change, negative = inhibition in experiment [1] is 14.1%. Besides, the activity, negative = inhibition in experiment [2] is 0.321%. Also, the Potency in experiment [3] was above 20.6 µM.

For the molecule `COc1cccc(-c2nc(N3CC(C)CC(C)C3)c3ccccc3n2)c1O` (stereo not given), the activity change, negative = inhibition in experiment [1] is 13.7%. Moreover, in experiment [2], the activity, negative = inhibition was 8.47%. Besides, in experiment [3], the Potency was above 20.6 µM.

Turning to `CCCCNC(=O)C(C#N)c1nc2ccccc2nc1N1CCN(c2ccccc2F)CC1` (stereo not given), in experiment [1], the activity change, negative = inhibition is -4.46%. Moreover, the activity, negative = inhibition in experiment [2] is 0.859%. In experiment [3], the Potency was above 20.6 µM.

With `O=C(NC1CCCCC1)N1CCSC1=Nc1ccccc1`, the activity change, negative = inhibition in experiment [1] was 4.48%. For the same molecule, the activity, negative = inhibition in experiment [2] is -11.7%. In addition, in experiment [3], the Potency is above 20.6 µM.

For `CC1(C)Cc2c(C#N)c(SCC(=O)c3ccccc3)nc(N3CCCC3)c2CO1`, in experiment [1], the activity change, negative = inhibition is 24.5%. The activity, negative = inhibition in experiment [2] is 6.65%. Moreover, in experiment [3], the Potency is above 20.6 µM.

With `COc1ccc(OC)c(NS(=O)(=O)c2ccc(N3CCCC3=O)cc2)c1`, the activity change, negative = inhibition in experiment [1] is 18.1%. The activity, negative = inhibition in experiment [2] was 11.3%. In addition, in experiment [3], the Potency was above 20.6 µM.

For the molecule `CC1(C)C2CCC1(C)C(NC(=O)CCN1CCCCC1)C2` (stereo not given), the activity change, negative = inhibition in experiment [1] is 6.22%. Also, in experiment [2], the activity, negative = inhibition was 8.36%. Moreover, the Potency in experiment [3] is above 20.6 µM.

In the case of `CCC1(C)Cc2c(sc3c2c(=O)n(C)c2nnc(SCc4ccccc4)n32)CO1` (stereo not given), in experiment [1], the activity change, negative = inhibition was -2.66%. The activity, negative = inhibition in experiment [2] was 1.36%. Besides, in experiment [3], the Potency is above 20.6 µM.

For the molecule `Fc1ccccc1-c1nc(NCCCN2CCOCC2)c2ccccc2n1`, in experiment [1], the activity change, negative = inhibition is 0.19%. Besides, the activity, negative = inhibition in experiment [2] was -7.69%. In addition, the Potency in experiment [3] is above 20.6 µM.

Consider `CC1(C)Cc2c(sc3nc(SCC#N)n(C4CCCCC4)c(=O)c23)CO1`, for which the activity change, negative = inhibition in experiment [1] was 1.9%. Further, the activity, negative = inhibition in experiment [2] was 10%. Moreover, the Potency in experiment [3] was above 20.6 µM.

As for `O=C(NCCN1CCCCC1)/C(=N\O)c1ccccc1`, the activity change, negative = inhibition in experiment [1] is -7.56%. The activity, negative = inhibition in experiment [2] is -1.14%. For the same molecule, in experiment [3], the Potency is above 20.6 µM.

`CC1(C)Cc2c(C#N)c(SCCOc3ccccc3)nc(N3CCOCC3)c2CO1`: the activity change, negative = inhibition in experiment [1] is -5.93%. Moreover, in experiment [2], the activity, negative = inhibition is -22.3%. Besides, in experiment [3], the Potency was above 20.6 µM.

`Cc1ccc(S(=O)(=O)N2CCN(c3nc(C)c4c(c3C#N)CC(C)(C)OC4)CC2)cc1`: the activity change, negative = inhibition in experiment [1] was 1.26%. Also, in experiment [2], the activity, negative = inhibition was 89.5% [activator] (active). Further, in experiment [3], the Potency is above 20.6 µM.

As for `C[C@]12CC[C@@H]3c4ccc(O)cc4CC[C@H]3[C@@H]1CC[C@@H]2OC(=O)CCC(=O)O`, the activity change, negative = inhibition in experiment [1] was -5.44%. Besides, in experiment [2], the activity, negative = inhibition was -12.1%. Besides, in experiment [3], the Potency was above 20.6 µM.

For the molecule `Fc1ccc2[nH]c3c(N4CCN(C5CCCCC5)CC4)ncnc3c2c1`, the activity change, negative = inhibition in experiment [1] is 7.44%. In addition, the activity, negative = inhibition in experiment [2] was 16.1%. For the same molecule, the Potency in experiment [3] is above 20.6 µM.

`C=CCOC(=O)C(C#N)c1nc2ccccc2nc1N1CCC(C(=O)OCC)CC1` (stereo not given): the activity change, negative = inhibition in experiment [1] is -17.2%. Besides, in experiment [2], the activity, negative = inhibition was -10.4%. Also, the Potency in experiment [3] is above 20.6 µM.

As to `COC(=O)CN(c1nc(C)c(Br)c(OC)n1)S(=O)(=O)c1ccc(C)cc1`, in experiment [1], the activity change, negative = inhibition is -6.01%. Moreover, in experiment [2], the activity, negative = inhibition is 7.73%. For the same molecule, the Potency in experiment [3] is above 20.6 µM.

Consider `CC(C)(C)c1cccc(/C=N/O)c1O`, for which the activity change, negative = inhibition in experiment [1] was -17.8%. For the same molecule, the activity, negative = inhibition in experiment [2] was -5.38%. For the same molecule, the Potency in experiment [3] is above 20.6 µM.

As for `O=C(NCc1ccco1)c1cnn2c(C(F)(F)F)cc(-c3ccco3)nc12`, the activity change, negative = inhibition in experiment [1] is -3.32%. Further, the activity, negative = inhibition in experiment [2] was 10.1%. The Potency in experiment [3] was above 20.6 µM.

As for `CCN(CC)CCCn1c(C)cc2c(c1=O)C(c1ccc(OC)c(OC)c1OC)C(C#N)=C(N)O2` (stereo not given), in experiment [1], the activity change, negative = inhibition is 6.36%. Further, the activity, negative = inhibition in experiment [2] was 10.3%. Further, the Potency in experiment [3] was above 20.6 µM.

As for `Cc1nc(N2CCN(Cc3ccccc3)CC2)c(C#N)c2c1COC(C)(C)C2`, the activity change, negative = inhibition in experiment [1] was -29.1%. Moreover, the activity, negative = inhibition in experiment [2] was -15.6%. In addition, in experiment [3], the Potency is above 20.6 µM.

For the molecule `O=c1[nH]c(CN2CCCCC2)nc2c1C1(CCCC1)Cc1ccccc1-2`, the activity change, negative = inhibition in experiment [1] is 14.5%. For the same molecule, the activity, negative = inhibition in experiment [2] is -7.96%. The Potency in experiment [3] is above 20.6 µM.

For `N#CC1=C2SCC(O)(c3ccccc3)N2C(=O)CC1c1ccccc1` (stereo not given), the activity change, negative = inhibition in experiment [1] is -17.2%. In experiment [2], the activity, negative = inhibition was -21.7%. In experiment [3], the Potency is above 20.6 µM.

As for `Cn1c(=O)c2c3c(sc2n2c(SCC(=O)c4ccc(Cl)cc4)nnc12)COC(C)(C)C3`, the activity change, negative = inhibition in experiment [1] was -6.68%. Also, the activity, negative = inhibition in experiment [2] was -0.164%. For the same molecule, the Potency in experiment [3] was above 20.6 µM.

As for `CC1(C)Cc2c(C#N)c(N3CCOCC3)nc(-c3ccccc3)c2CO1`, the activity change, negative = inhibition in experiment [1] is -10.7%. In addition, the activity, negative = inhibition in experiment [2] is 6.12%. Further, the Potency in experiment [3] is above 20.6 µM.

On to `CCn1cc(C(=O)NCCCN(C)C)c(=O)c2cc(F)c(N3CCN(C)CC3)cc21`, for which, in experiment [1], the activity change, negative = inhibition was -0.851%. Further, in experiment [2], the activity, negative = inhibition is 3.71%. In addition, in experiment [3], the Potency is above 20.6 µM.

In the case of `CN1CCN(c2nc3c(c(=O)n(C)c(=O)n3C)n2Cc2cccc3ccccc23)CC1`, the activity change, negative = inhibition in experiment [1] was -9.31%. The activity, negative = inhibition in experiment [2] is -2.69%. In experiment [3], the Potency was above 20.6 µM.

Take `Brc1ccc(-c2cnc3n2CCCC3)cc1`: the activity change, negative = inhibition in experiment [1] was 1.22%. In experiment [2], the activity, negative = inhibition was 16.1%. Besides, in experiment [3], the Potency was above 20.6 µM.
